FPRL1 binder: ligands of human FPRL1, also counter-screen for FPR ligands. P25090. FPRL1-expressing cells, fluorescent ligand binding inhibition, flow cytometry. inhibition, % (no concentration beside the values). 24,000 tested, 0.3% active. AID 441;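 note: 0% = buffer alone and 100% = receptor blocker peptide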
Target sequence (P25090 whole entry, looked up): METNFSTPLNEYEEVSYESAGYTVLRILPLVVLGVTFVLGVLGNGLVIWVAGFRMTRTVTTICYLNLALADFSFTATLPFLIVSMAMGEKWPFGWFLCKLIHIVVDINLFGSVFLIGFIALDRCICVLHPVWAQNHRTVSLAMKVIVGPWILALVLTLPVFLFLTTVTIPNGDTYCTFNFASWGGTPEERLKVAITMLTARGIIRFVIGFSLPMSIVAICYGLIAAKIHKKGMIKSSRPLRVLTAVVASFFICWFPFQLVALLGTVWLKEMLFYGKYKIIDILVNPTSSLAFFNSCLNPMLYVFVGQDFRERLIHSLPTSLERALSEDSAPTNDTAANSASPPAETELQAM
QS inhibitor: inhibitors of bacterial quorum sensing in S. aureus. S. aureus RN6390 RNAIII-GFP reporter, AIP-induced, flow cytometry 3 h. inhibition, % at 2 µM. 24,000 tested, 0.3% active. AID 527;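 active = share of bacteria positive for the green fluorescent reporter and its mean brightness both inhibited by 50% or more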;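 note: 0% = AIP-stimulated control and 100% = unstimulated bacteria without AIP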
FPR binder: binds the human formylpeptide receptor FPR | AID 440 | 24,000 tested, 0.74% active | FPR-expressing cells, fluorescent ligand binding, flow cytometry | P21462 | inhibition, % (concentration not given with the values);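 note: 0% = buffer wells and 100% = receptor blocker peptide wells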
LNCaP diff act: LNCaP prostate cell differentiation activation. flow cytometry side scatter, 4 d. side scatter shift, % at 10 µM. 24,000 tested, 0.56% active. AID 795;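 active = side scatter shift above 30%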;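 note: androgen-responsive LNCaP prostate cancer cells in charcoal-stripped serum medium; percent of cells past a gate set so DMSO wells show 10% shift; higher shift means more granular cells and more differentiation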
An asterisk follows results filed as active; ? = inconclusive; / = not tested or not shown. A selection: hits, their analogues and other compounds. The true share with any hit is near 1.7%. Cut-off read from the data, not from the text of the source, unless noted: active = inhibition above about 30%; inconclusive = no clear call, values can overlap the other calls; inactive = below that.

SMILES	FPRL1 binder	QS inhibitor	FPR binder	LNCaP diff act
C=CCn1c(NC(=O)c2ccccc2Cl)c(C#N)c2nc3ccccc3nc21	-7	/	4	/
COc1ccc(N2CCN(CCNC(=O)c3cccn4c(=O)c5ccc(Cl)cc5nc34)CC2)cc1	1	-1	-2	5
CCc1nn(C(C)C(=O)N2CCc3ccccc3C2)c(=O)c2cc3occc3n12 (stereo not drawn)	-7	1	4	28
CCOC(=O)Cn1c(=O)oc2cc(S(=O)(=O)Nc3ccc(N(CC)CC)cc3C)ccc21	?	90*	-48	12
COc1ccccc1C1/C(=C(/O)c2ccccc2)C(=O)C(=O)N1CCO (stereo not drawn)	-2	-2	51*	16
CCCCn1c(NC(C)=O)c(C#N)c2nc3ccccc3nc21	4	/	66*	/
N=c1c(C(=O)NCc2ccccc2)cc2c(=O)n3ccccc3nc2n1Cc1ccco1	-2	7	-5	11
N=c1n(CCN2CCCCC2)c2ccccc2n1CC(O)COc1ccccc1 (stereo not drawn)	7	2	8	64*
COc1ccccc1N1CCN(CCCNC(=O)Nc2ccccc2C)CC1	-19	-8	-16	3
CCCN(CCC)C(=O)CSc1nc2ccccc2c(=O)n1C1CCCC1	-2	20	7	10
COC(=O)C1=C(C)NC(=O)CC1c1cccc(Cl)c1Cl (stereo not drawn)	-6	8	3	10
Cc1ccccc1-c1nc(CN2CCC(C(=O)NCCCN3CC(C)CC(C)C3)CC2)c(C)o1 (stereo not drawn)	3	8	1	75*
N#Cc1cc2sc3nnc(-c4ccncc4)n3c2cc1C#N	-8	-2	0	14
COc1cccc(-n2nnc3c(=O)n(CC(=O)N4CCCc5ccccc54)cnc32)c1	0	-1	-1	9
CCC(=O)Nc1ccccc1Nc1cc(C#N)c(C#N)cc1[N+](=O)[O-]	-4	/	-5	/
CCOC(=O)Nc1c(O)ccc2oc(C)c(-c3ccccc3)c12	19	-1	16	2
CCc1nn(C(C)C(=O)Nc2cccc(C)c2C)c(=O)c2cc3occc3n12 (stereo not drawn)	8	0	2	24
Cc1cc2oc(C(=O)NC3CCS(=O)(=O)C3)c(C)c2cc1C (stereo not drawn)	51*	0	48*	12
CC(=O)c1cccc(NC2c3ccccc3C(=O)N2Cc2ccc3c(c2)OCO3)c1 (stereo not drawn)	-2	1	-4	30*
CSc1ccc(C2C(C#N)=C(N)Oc3c2ccc(=O)c2c(C)oc(C)c32)cc1 (stereo not drawn)	-9	0	-27	33*
COc1cccc(C2CC(c3cccc(Br)c3)n3nc(N)nc3N2)c1 (stereo not drawn)	7	-1	3	14
CCOC(=O)c1c(NC(=O)C2C3CCC(O3)C2C(=O)O)sc(C)c1-c1ccc(C)cc1 (stereo not drawn)	-4	/	46*	/
CCOC(=O)c1cc(NC(=O)C2C3CCC(O3)C2C(=O)O)cc(C(=O)OCC)c1 (stereo not drawn)	15	/	2	/
O=C(O)c1ccc(S(=O)(=O)Cc2ccccc2)cc1	3	-1	11	9
COCCCN1C(=O)C(=O)/C(=C(/O)c2ccccc2)C1c1ccc2c(c1)OCO2 (stereo not drawn)	0	/	54*	/
SMILES	FPRL1 binder	QS inhibitor	FPR binder	LNCaP diff act
COc1ccc(NC(=O)C2C(=O)NC3(C)CC2c2ccccc2O3)cc1 (stereo not drawn)	30*	-1	12	11
CC(C)CN(CC(C)C)C(=O)CS(=O)(=O)Cc1ccccc1	-3	-2	63*	14
Cc1ccc(C)c(-n2c(CNC(=O)c3ccco3)nnc2SCC(=O)N2CCc3ccccc32)c1	0	1	55*	3
O=C(COc1ccc(S(=O)(=O)N2CCCC2)cc1Cl)NC1CC1	1	0	3	36*
COc1ccc(-n2cc(-c3ccccc3)c3c(N4CCN(CCO)CC4)ncnc32)cc1	-2	1	5	44*
Cc1cccn2c(=O)c3cc(C(=O)NC(C)c4ccccc4)c(=N)n(CCCn4ccnc4)c3nc12 (stereo not drawn)	5	2	-6	37*
O=C(NCCCN1CCN(c2ccc(F)cc2)CC1)c1cccc(N2CCCC2=O)c1	31*	4	-2	7
O=C(NCC1CCCO1)C1CCC(CNS(=O)(=O)c2ccccc2)CC1 (stereo not drawn)	1	0	0	8
COCCCN1C(=O)C(O)=C(C(=O)c2ccco2)C1c1ccccc1 (stereo not drawn)	1	/	43*	/

Screening data as filed in PubChem.
